Bioassay records from PubChem.
Compounds with a hit are over-represented: about 12% of the library has one in this group of screens.
G9a block = qHTS Assay for Inhibitors of Histone Lysine Methyltransferase G9a. AID 504332, 2011. Potency, µM (titrated, usually from 102 µM), hits mostly inhibitors. G9a H3K9 monomethylation, AlphaScreen, 2 h. 8.8% of 350,000 active. Histone-lysine N-methyltransferase EHMT2 (Homo sapiens), Q96KQ7; also: nearly all actives have a fitted effect of over 75% in size
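G9a (20 nM) was preincubated 15 min with compound, then reacted 2 h at room temperature with 500 nM biotin-H3K9 peptide and 20 µM SAM. Monomethyl-H3K9 detected by AlphaScreen using anti-H3K9me1 antibody.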
JMJD2A Tudor inh = qHTS Assay for Inhibitors of JMJD2A-Tudor Domain; 4.4% of 390,000 active; Lysine-specific demethylase 4A (Homo sapiens), O75164; AlphaScreen JMJD2A-Tudor / H3K4me3 peptide binding; Potency, µM (titrated, usually from 114 µM), most hits filed as inhibitors; also: nearly all actives have a fitted effect of over 50% in size
Target sequence (O75164 whole entry, looked up, the tested form may be a part): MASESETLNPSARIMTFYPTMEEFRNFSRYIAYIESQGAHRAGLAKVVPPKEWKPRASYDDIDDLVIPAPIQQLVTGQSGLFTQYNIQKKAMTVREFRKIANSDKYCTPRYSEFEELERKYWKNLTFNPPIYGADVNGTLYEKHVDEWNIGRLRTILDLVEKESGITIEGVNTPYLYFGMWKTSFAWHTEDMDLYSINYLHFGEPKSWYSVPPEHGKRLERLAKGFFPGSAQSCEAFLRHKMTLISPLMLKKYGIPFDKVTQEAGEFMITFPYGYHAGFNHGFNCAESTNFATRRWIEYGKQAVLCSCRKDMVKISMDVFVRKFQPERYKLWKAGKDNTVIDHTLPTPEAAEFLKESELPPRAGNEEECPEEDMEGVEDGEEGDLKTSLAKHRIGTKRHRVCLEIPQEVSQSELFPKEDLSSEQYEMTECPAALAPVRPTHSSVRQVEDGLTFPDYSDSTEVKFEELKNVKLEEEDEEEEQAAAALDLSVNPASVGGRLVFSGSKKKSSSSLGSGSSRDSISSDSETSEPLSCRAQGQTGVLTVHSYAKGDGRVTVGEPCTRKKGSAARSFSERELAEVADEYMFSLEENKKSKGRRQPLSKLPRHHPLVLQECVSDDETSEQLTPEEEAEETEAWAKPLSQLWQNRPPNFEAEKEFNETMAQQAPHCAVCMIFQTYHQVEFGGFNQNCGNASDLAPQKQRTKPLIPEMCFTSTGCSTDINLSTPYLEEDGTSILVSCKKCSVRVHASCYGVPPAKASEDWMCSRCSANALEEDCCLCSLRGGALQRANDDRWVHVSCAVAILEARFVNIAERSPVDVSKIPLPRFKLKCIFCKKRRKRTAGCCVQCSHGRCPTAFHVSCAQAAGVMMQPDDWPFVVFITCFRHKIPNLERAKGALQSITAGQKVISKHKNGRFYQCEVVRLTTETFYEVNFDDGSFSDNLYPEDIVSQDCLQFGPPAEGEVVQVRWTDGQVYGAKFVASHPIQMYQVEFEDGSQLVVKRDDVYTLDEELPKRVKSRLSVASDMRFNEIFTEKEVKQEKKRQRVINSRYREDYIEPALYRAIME
BAZ2B block = qHTS Assay for Inhibitors of BAZ2B; Bromodomain adjacent to zinc finger domain protein 2B (Homo sapiens), Q9UIF8; 4.4% of 360,000 active; Potency, µM (series often up to 114 µM), actives largely listed as inhibitors; AID 504333, 2011; AlphaScreen BAZ2B-H3K14Ac peptide displacement; also: nearly all actives have a fitted effect of over 60% in size
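In this displacement format the biotinylated H3(5-23) peptide acetylated at Lys14 serves as ligand at 50 nM, with BAZ2B at 50 nM in PBS pH 7.4 containing 0.01% Tween-20. Donor and acceptor beads are 10 ug/mL final.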
Sfp inh = qHTS Assay for Inhibitors of Bacillus subtilis Sfp phosphopantetheinyl transferase (PPTase) | 4'-phosphopantetheinyl transferase ffp (Bacillus subtilis), Q9F4F7 | Biochemical Sfp PPTase activity, qHTS | Potency, µM, most hits filed as inhibitors | 3.5% of 310,000 active;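 also: the enzyme is Sfp with the accession as filed and its product quenches rhodamine fluorescence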
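Step 1, compound plus 15 nM Sfp-PPTase, 15 min, room temperature. Step 2, add rhodamine-CoA (5 uM) and BHQ-2-YbbR (12.5 uM). Step 3, read 525/598 nm fluorescence at 0 and 30 min.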
HP1b binding inh = HTS for Inhibitors of HP1-beta Chromodomain Interactions with Methylated Histone Tails. Chromobox protein homolog 1 (Homo sapiens), P83916. AlphaScreen HP1-beta / biotin-H3K9me3 peptide binding. Potency, µM (series often up to 114 µM), actives largely listed as inhibitors. 0.56% of 390,000 active. AID 540317, 2011; also: nearly all actives have a fitted effect of over 70% in size
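HP1-beta protein (50 nM final) preincubated 30 min at room temperature with biotinylated H3(1-18)K9me3 peptide (50 nM) in PBS pH 7.4, 0.01% Tween-20, then compound added for 30 min. AlphaScreen streptavidin donor/nickel chelate acceptor beads (10 ug/mL final), 30 min dark, luminescence read.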
Large screens that a line does not name were inactive; ! = not confirmed by another sample. Calls follow the shape of the dose curve; as a rule, active = well fitted curve in the direction sought with a large enough effect; inconclusive = small, poorly fitted or top-dose-only effect, or another doubt; inactive = no such curve, though single readings can be large; an effect the other way counts as inactive or inconclusive.

Cc1cc(OCCOCCN(C)CCO)cc(C)c1Cl	none
CCOCCCNC(=O)Cn1nc(C)n2c(cc3cc(C)ccc32)c1=O	none (no result: Sfp inh)
Cc1cccc(N=C2NC(=O)/C(=C/C=C/c3ccco3)S2)c1	G9a block 14µM, JMJD2A Tudor inh 18µM, BAZ2B block 35µM, Sfp inh 50µM, HP1b binding inh inconclusive
Cc1cc(C)nc(NS(=O)(=O)c2ccc(Br)s2)c1	G9a block 50µM, Sfp inh inconclusive
Cc1ccc2cc(/C=N/NC(=O)c3ccc(F)cc3)c(Cl)nc2c1	none
CC1(CCl)N([O-])C2=C(CCCC2)[N+]1=O (configuration not stated)	G9a block 32µM, BAZ2B block 45µM, Sfp inh 35µM
CC(=O)c1cccc(NC(=O)Cn2c(=O)oc3cc(S(=O)(=O)NC4CCCC4)ccc32)c1	none (no result: Sfp inh)
CCN1C(=NCCOC)N[C@@H](CCc2ccccc2)[C@H](C(=O)OC)[C@H]1C	JMJD2A Tudor inh 39.8µM
CCN(CC)c1ccc(CN(C(=O)c2cc(=O)c3ccccc3o2)C2CCS(=O)(=O)C2)cc1 (configuration not stated)	G9a block inconclusive, JMJD2A Tudor inh inconclusive, BAZ2B block inconclusive (no result: Sfp inh)
C[C@]12CCC(=O)C=C1CCC1C2C(=O)C[C@]2(C)C1CC[C@]2(O)C(=O)CO (some centres not stated)	none (no result: JMJD2A Tudor inh, BAZ2B block, HP1b binding inh)
Cc1cc(C)nc(NS(=O)(=O)c2ccc(N=Cc3c(C)[nH]n(-c4ccccc4)c3=O)cc2)n1	JMJD2A Tudor inh 79µM
C=C1CCN(C(CC(C)C)C(=O)Nc2nc3ccc(Cl)cc3s2)S(=O)(=O)c2ccccc21 (configuration not stated)	none (no result: G9a block, BAZ2B block)
Cc1cc(/C=C(\C#N)C(=O)O)c(C)n1-c1ccc(Br)cc1	G9a block 70.8µM, BAZ2B block inconclusive
Cc1ccc2c(c1)N(CC(=O)Nc1ccccc1C(F)(F)F)C(=O)c1cccnc1O2	none (no result: Sfp inh)
Cc1cc(C)cc(-n2ccnc2SCC(=O)Nc2cccc3ccccc23)c1	G9a block 12.6µM, JMJD2A Tudor inh 22.4µM, BAZ2B block 7.08µM, HP1b binding inh inconclusive (no result: Sfp inh)
Cc1ccc(S(=O)(=O)N2CCN(C(=O)CCC(=O)Nc3ccc(F)cc3F)CC2)cc1	none (no result: G9a block, BAZ2B block, Sfp inh)
O=C(O)c1cccc(Cn2c(Cl)c(/C=N/NC(=O)c3ccc(O)cc3)sc2=O)c1	G9a block inconclusive
Cn1c(=S)[nH]c2[nH]c(=O)cnc2c1=O	G9a block inconclusive, JMJD2A Tudor inh 89.1µM, Sfp inh inconclusive
CCN(CC)c1ccc2nc3c4ccccc4c(=O)cc-3oc2c1	G9a block inconclusive, JMJD2A Tudor inh inconclusive
N=c1c(C(=O)NCc2ccccc2)cc2c(=O)n3ccccc3nc2n1Cc1ccco1	G9a block inconclusive, BAZ2B block inconclusive
C=CCNC(=S)Nc1ccc(C(N)=O)cc1	G9a block inconclusive
COc1ccc(OC)c(NC(=S)N(CCc2c(C)[nH]c3ccccc23)Cc2cccs2)c1	G9a block 56.2µM, JMJD2A Tudor inh inconclusive, BAZ2B block inconclusive
O=C(O)Cc1c[nH]c2ccc(O)cc12	G9a block 24µM! (no result: BAZ2B block, Sfp inh)
CNC(=S)N1N=C(c2ccc(Br)cc2)CC1c1ccc(Br)cc1 (configuration not stated)	none
CN(CCCC(=O)Nc1ccc(OC(F)F)cc1)S(=O)(=O)c1ccc(F)cc1	G9a block 44.7µM
CCN(CC)c1ccc(/C=N/NC(=O)CNC(=O)c2ccc3c(c2)OCCO3)cc1	G9a block 45µM
COCCCNC(=O)COc1cc2c(c3oc(=O)c(C)c(C)c13)CCC(C)(C)O2	none
O=C(Oc1ccc2c(=O)c(Cl)coc2c1)c1ccncc1	G9a block 35.5µM, BAZ2B block inconclusive
CC(C)C[C@@H](CC(=O)N[C@H](CC(=O)N[C@@H]1CCCC[C@H]1C(=O)N[C@H](CC(=O)N[C@@H](CCC(=O)O)CC(=O)O)Cc1ccccc1)C(C)C)NC(=O)[C@@H]1CNCC[C@H]1N	none (no result: G9a block, JMJD2A Tudor inh, BAZ2B block, HP1b binding inh)
CCOC(=O)c1ccc(NS(=O)(=O)c2ccc3c(c2)n(C)c(=O)n3C)cc1	BAZ2B block 79µM!
Cc1cc([N+](=O)[O-])nn1CC(=O)Nc1nc2ccccc2s1	G9a block inconclusive
